Measurements published in PubChem BioAssay (NCATS).
Results filed as inconclusive are left out. Values without a mark were called inactive. Calls of active or inactive are those of the source. Calls come from the whole dose curve; as a rule, active = well fitted cell-killing curve with a large enough effect; inconclusive = small, poorly fitted or top-dose-only effect; inactive = no such curve, though single readings can be large or run the other way.

Assay: qHTS of pediatric cancer cell lines to identify multiple opportunities for drug repurposing: Primary screen for NB-EBc1 cells (AID 1347095)
Conditions: NB-EBc1 neuroblastoma viability, CellTiter-Glo luminescence, 48 h; series mostly up to 46 µM; activity change, negative = cytotoxic: at the top concentration
Description: Drug repurposing or repositioning has been offered as a strategy for drug development in oncology programs. This approach has special potential for childhood cancers and other rare or orphan diseases, where the expected return on new drug development has been a disincentive to pharmaceuticals. […] In this project we exploit the poly-pharmacology of drugs to discover new indications via phenotypic screening of a panel of 19 well-characterized cell lines derived from solid tumors seen in children and adolescents. The goal is to identify approved drugs with previously unrecognized anticancer properties that has the potential to reveal new mechanisms and biological processes involved in carcinogenesis or drug resistance. We employed a titration-based paradigm (quantitative high-throughput screening or qHTS), where all compounds were tested at multiple concentrations for their effect on cell viability. Concentration-response curves (CRCs) were derived directly from the primary screen, and both potency and efficacy values were used to identify compounds with robust bioactivity profiles. We screened the NIH Chemical Genomics Center (NCGC) Pharmaceutical Collection (NPC) and Mechanism Interrogation Plate (MIPE) small molecule collections of approved and investigational compounds against these cell lines; and measured metabolically active cells after 48 hours of compound treatment as a proxy for cell viability. […] Assay Submitter: Nathalia J. Martinez, National Center for Advancing Translational Sciences, National Institutes of Health, Rockville, MD, USA; email: natalia.martinez@nih.gov Shen, M et al. Quantitative high-throughput phenotypic screening of pediatric cancer cell lines identifies multiple opportunities for drug repurposing. Oncotarget 2017 Dec 19;9(4):4758-4772. PMID 29435139.
The cells were obtained from University of North Carolina (UNC), Pediatric Preclinical Testing Program (PPT), and Coriell Institute (CI). qHTS cell viability assay: Cells were assayed in growth media at a density of 500-1,000 cells/well. Five microliters of cells were dispensed into 1,536-well, white, solid-bottom, TC-treated plates (Greiner Bio One) using a multidrop dispenser and incubated at 37 degrees C, 5% CO2, under a humidified atmosphere for 5 hours. Twenty-three nanoliters of compounds and controls (neutral control DMSO or positive control bortezomib at final concentration of 2.3 µM) were subsequently transferred by Kalypsys pintool. For primary screens, the MIPE collection was tested at 11-point dilutions (final concentrations range from 0.78 nM to 46 µM) and the NPC collection at 8-point dilutions (final concentrations range from 0.59 nM to 46 µM). Compounds tested in follow-up screens were assayed at 11-point dilutions. Cells were incubated for 48 hours, followed by addition of 3 µL of CellTiter-Glo (Promega). After a 15 min incubation at room temperature, samples were analyzed for luminescence intensity using a ViewLux High-throughput CCD imager equipped with clear filters.
Potency is the fitted concentration of half-maximal effect.

Row | SMILES | Potency | activity change, negative = cytotoxic
1 | NC(=O)n1c(O)c(C(=O)c2cccs2)c2cc(Cl)ccc21 | 16.8 µM (active) | 
2 | CC(C)[N+](C)(C)CC(O)COc1cccc2ccccc12 (stereo not given) |  | -5.81%
3 | CC[N+](C)(CC)CCOC(=O)C(O)(c1ccccc1)C1CCCCC1 (stereo not given) |  | 20.9%
4 | COc1cc(C(=O)NCc2ccc(OCCN(C)C)cc2)cc(OC)c1OC |  | -3.55%
5 | Cc1ccc(-c2ncc(Cl)cc2-c2ccc(S(C)(=O)=O)cc2)cn1 |  | 15.3%
6 | C/C=C/c1ccc(O)c(OC)c1 |  | 11.3%
7 | CCN1CCCC(OC(=O)C(c2ccccc2)c2ccccc2)C1 (stereo not given) |  | -10.6%
8 | NC(=S)N/N=C/c1cccnc1 |  | 29.5%
9 | CCc1cc(Cl)c(OC)c(C(=O)NC[C@@H]2CCCN2CC)c1O |  | -4.88%
10 | COC(=O)C(c1ccccc1Cl)N1CCc2sccc2C1 (stereo not given) |  | -5.73%
11 | Cl/C(=C\n1cncn1)c1ccc(Cl)cc1Cl |  | 4.42%
12 | CCOC(=O)[C@@](C)(N)Cc1ccc(O)c(O)c1 |  | -14.7%
13 | COc1ccccc1N1CCN(CCCCNC(=O)c2ccc(-c3ccc(C(C)=O)cc3)cc2)CC1 |  | -10.7%
14 | CO[C@]12C[C@@H](COC(=O)c3cncc(Br)c3)CN(C)[C@@H]1Cc1cn(C)c3cccc2c13 |  | 6.47%
15 | CNCCc1ccccn1 |  | 21.2%
16 | Cc1ncc(CO)c(C=O)c1O |  | 7.7%
17 | OCCOCCN1CCN(C2=Nc3ccccc3Sc3ccccc32)CC1 |  | -4.93%
18 | COc1cc([C@H]2Oc3cc([C@H]4Oc5cc(O)cc(O)c5C(=O)[C@@H]4O)ccc3O[C@@H]2CO)ccc1O |  | 28.9%
19 | COc1cc(C(=O)N2CCCCCCC2)cc(OC)c1OC |  | 5.19%
20 | C=C[C@H]1CN2CC[C@H]1C[C@H]2[C@H](O)c1ccnc2ccc(OC)cc12 |  | -0.0214%

Row | SMILES | Potency | activity change, negative = cytotoxic
21 | C=C[C@@]1(C)CC(=O)[C@]2(O)[C@@]3(C)[C@@H](O)CCC(C)(C)[C@@H]3[C@H](O)[C@H](OC(C)=O)[C@@]2(C)O1 |  | 33.2%
22 | CC(O)Cn1cnc2c1c(=O)n(C)c(=O)n2C (stereo not given) |  | -0.614%
23 | NS(=O)(=O)c1cc(C(=O)O)cc(N2CCCC2)c1Oc1ccccc1 |  | -0.632%
24 | CN(Cc1ccc(C(C)(C)C)cc1)Cc1cccc2ccccc12 |  | -19%
25 | CC(=O)O[C@H]1C[C@@H]2CC[C@@H]3[C@H](CC[C@@]4(C)[C@H]3C[C@H]([N+]3(C)CCCCC3)[C@@H]4OC(C)=O)[C@@]2(C)C[C@@H]1N1CCCCC1 |  | 25%
26 | O=C1OC2(c3ccccc31)c1cc(Br)c(O)c(Br)c1Oc1c2cc(Br)c(O)c1Br |  | -2.67%
27 | CCO[C@@H]1O[C@H](C(COCc2ccccc2)OCc2ccccc2)[C@H](OCc2ccccc2)[C@H]1O (stereo not given in full) |  | 3.35%
28 | OC[C@H]1O[C@@H]2O[C@H]3[C@H](O)[C@@H](O)[C@@H](O[C@H]4[C@H](O)[C@@H](O)[C@@H](O[C@H]5[C@H](O)[C@@H](O)[C@@H](O[C@H]6[C@H](O)[C@@H](O)[C@@H](O[C@H]7[C@H](O)[C@@H](O)[C@@H](O[C@H]8[C@H](O)[C@@H](O)[C@@H](O[C@H]1[C@H](O)[C@H]2O)O[C@@H]8CO)O[C@@H]7CO)O[C@@H]6CO)O[C@@H]5CO)O[C@@H]4CO)O[C@@H]3CO |  | 2.29%
29 | CCCCN=C(N)N=C(N)N |  | 19.3%
30 | Cc1cccc(C)c1NC(=O)CN1CCCC1 |  | 4.58%
31 | CCCCCCCCCCCCCCC[C@H](O)[C@@H](N)CO |  | 12.9%
32 | Oc1ccccc1C=NCc1ccccc1 |  | 24.5%
33 | CC(=O)Oc1ccc(C)cc1 |  | 24.6%
34 | Cc1cccc(C)c1NC(=O)CN1CCCCCC1 |  | 4.53%
35 | CCOc1ccccc1OCCN[C@H](C)Cc1ccc(OC)c(S(N)(=O)=O)c1 |  | 6.96%
36 | CCN(CC)CCNc1ccc(CO)c2sc3ccccc3c(=O)c12 | 7.5 µM (active) | 
37 | CCN1CCN(C(=O)N[C@@H](C(=O)N[C@@H]2C(=O)N3C(C(=O)O)=C(CSc4nnnn4C)CS[C@H]23)c2ccc(O)cc2)C(=O)C1=O |  | 14.4%
38 | C[N+]12CCC(CC1)C(OC(=O)C(O)(c1ccccc1)c1ccccc1)C2 (stereo not given) |  | 2.1%
39 | OC[C@H]1O[C@@H](Oc2ccc(O)cc2)[C@H](O)[C@@H](O)[C@@H]1O |  | 2.78%
40 | C#C[C@]1(O)CC[C@H]2[C@@H]3[C@H](C)CC4=C(CCC(=O)C4)[C@H]3CC[C@@]21C |  | 5.72%
